Sa growth 42C = inhibitors of Staphylococcus aureus growth at 42 °C; S. aureus RN4220 growth, OD600, 20 h; stronger effect = lower value; relative growth, % (test concentration not listed); actives 0.53% (n = 170,000); AID 720641;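 active means relative growth at most 50% at the other temperature and 20+ points below 30 °C, or under 10% at both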
S aureus helic = S. aureus DNA helicase inhibition; actives 0.05% (n = 120,000); inhibition, % (test concentration not listed); purified S. aureus helicase, fluorescence unwinding assay; in the data active means inhibition above about 25%, passing the limit was not always enough
Hits are given with their value; 0 = inactive; - = not tested or not shown. Hits are enriched below; roughly 0.52% of the tested compounds scored in any of these assays.

SMILES	Sa growth 42C	S aureus helic
CC(=O)Nc1ccc2c(c1)OCO2	0	0
CS(=O)(=O)c1ncc(Cl)c(C(=O)N2CCN(C(c3ccccc3)c3ccccc3)CC2)n1	4.2	0
Oc1ccccc1/C=N/[n+]1ccccc1	0	0
Clc1nnc(-c2ccccc2)c(-c2ccccc2)n1	-0.6	-
COc1ccc2[nH]c3c(=O)[nH]cnc3c2c1	0	0
COC(=O)C(=C/C(C)=C/c1ccco1)C(=O)OC	0	0
Cc1ccc(-c2nc(I)ccc2O)cc1	9.1	0
Cc1cccc(Nc2cc(=O)[nH]c(=O)[nH]2)c1	0	0
O=C(COC(=O)Cn1[nH]c(=O)c2ccccc2c1=O)Nc1ccccc1C(=O)NC1CC1	0	0
Cc1noc(C)c1S(N)(=O)=O	0	0
O=C1S/C(=C\c2ccc(Cl)cc2)C(=O)N1Cc1ccccc1	0	0
COc1ccc(-n2c(C)cc(C(=O)COC(=O)c3nccnc3N)c2C)cc1	0	0
O=S(=O)(c1ccc(Cl)cc1)C(F)(F)F	0	0
O=C1C(Nc2cccc(O)c2)=C(n2nnc3ccccc32)C(=O)c2ccccc21	0.6	0
CCN1C(C(=O)c2ccccc2)=C(OC(=O)c2ccco2)c2ccccc2S1(=O)=O	6.2	0
N#CCCN(C(=O)c1cccs1)c1ccccc1F	0	0
O=S(=O)(Nc1ccc(O)c2ccccc12)c1ccccc1	5.0	0
CCCCCCCCCCCCCCCC(=O)O[C@@H]1[C@@H](O)[C@@H](O)[C@@H](C(NC(=O)[C@@H]2C[C@@H](CCC)CN2C)C(C)Cl)O[C@@H]1SC (some centres undefined)	0	-
CCn1c2ccccc2c2cc(C#N)ccc21	44	0
O=C(ON1C(=O)c2cccc3cccc(c23)C1=O)c1ccccc1	-	0
Cc1c(-c2csc(-c3ccc4c(c3)OCCO4)n2)cnn1-c1ccccc1	0	0
Nc1cccnc1Nc1ccccc1	6.4	0
Cc1ccc(-n2sc3ccccc3c2=O)cc1	1.1	0
Cn1nnnc1SCC1=C(C(=O)O)N2C(=O)C(NC(=O)C(O)c3ccccc3)C2SC1 (centres undefined)	-0.5	-
CC(C)OC(=O)NCCN1C(=O)C2C3C=CC(C3)C2C1=O (centres undefined)	0	0
SMILES	Sa growth 42C	S aureus helic
O=C1C(Nc2ccccc2)=C(n2nnc3ccccc32)C(=O)c2ccccc21	0	0
c1cc2c(cc1C1CCCCC1)c1c3n2CCCNC3CCC1 (centres undefined)	-0.8	0
N#CSCC(=O)c1cccs1	1.0	0
CCCCCNc1nc(C(C)C)c2c(c1C#N)CC(C)(C)OC2	0	0
CCc1ccc(OCC(=O)N2CCCCC2)cc1	0	0
COC(=S)Nc1cccc(C(F)(F)F)c1	0	-
CC(C)CNC(=O)c1ccccc1S(=O)(=O)N1CCCCC1	49	0
Cc1nn(CCC#N)c(C)c1Sc1ncccn1	0	-
CO[C@H]1C[C@H](O[C@H]2[C@H](C)[C@@H](OC3O[C@H](C)C[C@H](N(C)C)[C@H]3OC(C)=O)[C@@H](C)C[C@]3(CO3)C(=O)[C@H](C)[C@@H](OC(C)=O)[C@@H](C)[C@@H](C)OC(=O)[C@@H]2C)O[C@@H](C)[C@@H]1OC(C)=O (some centres undefined)	0	-
COCCn1c(SCc2csc(N(C(C)=O)c3ccccc3)n2)nc2ccccc21	0	0
CCCC1CCC(c2ccc(C(=O)CCN(C)C)cc2)CC1 (centres undefined)	-0.5	0
CCc1cc2c(=O)c(-c3ccccn3)coc2cc1O	0	0
Cc1ccc(-c2cc(C(=O)Oc3ccc(C#N)cc3)no2)cc1C	0	-
COc1ccc(SCC(=O)O)cc1	0	0
CNC(=S)Nc1cccc(C(F)(F)F)c1	0	0
O=C(/C=C/c1cccs1)OCc1nc2ccccc2s1	0	0
Cc1oc(-c2cc(Cl)ccc2Cl)cc1C(=O)NC(C)C	0	0
c1ccc(Nc2ncnc3ccccc23)cc1	0	0
COCc1nnc(NC(=O)c2ccc(S(=O)(=O)N(C)C3CCCCC3)cc2)o1	8.5	0
NCCN1C(=O)S/C(=C\c2ccc(Cl)c(Cl)c2)C1=O	-0.6	0
CCN1CCN(c2ccc(Nc3ccnc4cc5ccccc5cc34)cc2)CC1	0	48
COc1ccc(N(Cc2ccccc2)C(=O)c2nc(SC)ncc2Cl)cc1	0	-
C(=Nc1cccnc1)c1c[nH]c2ccccc12	8.3	0
O=C1C=CC(=O)N1CCc1ccccc1	0	0
Cc1ccc(-c2[nH]nc3c2C(c2ccccc2)C2=C(CC(C)(C)CC2=O)N3)cc1 (centres undefined)	0	0
SMILES	Sa growth 42C	S aureus helic
N#C/C(=C/c1ccc(-c2cc(C(=O)O)ccc2Cl)o1)C(=O)NCCc1c[nH]c2ccccc12	9.7	0
CC(C)Cn1cnc2c(c(-c3ccccc3)c(-c3ccccc3)n2Cc2ccco2)c1=N	48	0
Nc1nc(=S)nc(Cc2ccc3c(c2)CCC3)[nH]1	45.3	0
O=C(ON(C(=O)c1ccccc1)c1ccccc1)c1ccccc1	0	0
COc1ccccc1NC(=O)C(C)Sc1nc(C)cs1 (centres undefined)	0	0
C=CCNc1cc(C)nc2ccc(C)cc12	0	0
N#Cc1c(N)[nH]c(=S)c(C(N)=O)c1-c1cccc(Br)c1	0.3	0
Cc1ccc(Nc2nc(C(=O)N(C)Cc3ccccc3)cs2)cc1	0	0
CC(C)CN(CC(C)C)S(=O)(=O)c1ccc(C(=O)Nc2nnc(-c3ccccn3)o2)cc1	0	0
NCCCSc1ccccc1	0	0
CCn1c(SC)nnc1C1CCN(C(=O)N(c2ccccc2)c2ccccc2)CC1	0	0
COc1cc(C)c(S(=O)(=O)n2ccnc2)cc1C(C)C	2.4	0
COC(=O)COc1c(C)cc(Br)cc1Br	0	0
N=c1c2c(-c3ccccc3)c(-c3ccccc3)n(Cc3ccco3)c2ncn1CCCN1CCOCC1	0	0
CCCCS(=O)(=O)Nc1ccccc1OCC	0	0
CC1=C(C(=O)O)N2C(=O)[C@@H](NC(=O)[C@H](N)c3ccccc3)[C@H]2SC1	0	-
COc1ccc(C2C(C(=O)NCCC3=CCCCC3)c3ccccc3C(=O)N2C)cc1 (centres undefined)	0	0
CCn1cc(C(=O)O)c(=O)c2cc(F)c(N3CCN(C(=S)NC(=O)c4c(-c5ccccc5)noc4C)CC3)cc21	2.0	0
Cc1cc(C)n(NC2=CC(=O)CC(C)(C)C2)c(=O)c1C#N	0	0
Cc1cc(C)n(CCC(N)=O)n1	0	0
CCCCNS(=O)(=O)c1ccc(OCC(N)=O)cc1	0	0
O=C1C=CC(=O)N1CCc1ccc(Cl)cc1	9.7	0
CCn1c(SCC(=O)NCc2ccc(C)cc2)nc2c(c1=O)SCC2	0	0
O=C(c1ccc2c(c1)OCO2)c1cn(Cc2ccc(F)cc2)c2cc3c(cc2c1=O)OCO3	0	0
CC1=NN(c2cccc(SC(F)F)c2)C(=O)C1	0	0
CC(=O)Oc1ccccc1C(=O)Nc1ccc(C(N)=O)cc1	0	0

Assay outcomes from PubChem BioAssay.
